Measurements: PubChem BioAssay (EPA / NIEHS)
Values joined by “and” are separate entries in the source; they are usually repeats but may differ in a detail not shown here. Equal values may be shown once. A structure can be active in one record and inactive in another. Active and inactive are the calls of the source. The calls were made as follows: active = hit-call score of the fitted dose curve at least 0.9, where 1 is the maximum; inactive = score below 0.9.

Key:
Details in all cases: mRNA level, 48 h; actives raise or lower the signal
[1] = read-out: adenosine kinase (ADK) gene, ADK (gene 132); assay: LTEA_HepaRG_ADK: Life Technologies and Expression Analysis (LTEA) Assay for adenosine kinase (ADK) gene using HepaRG (AID 2283471)
How it was run: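 HepaRG (human liver), 48 h chemical exposure, 8-pt half-log series, top 100 uM, 0.5% DMSO vehicle. Readout: ADK mRNA by qRT-PCR vs housekeeping genes; bidirectional curve fit relative to DMSO baseline.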

BCL2L11 (gene 10018) = assay: LTEA_HepaRG_BCL2L11: Life Technologies and Expression Analysis (LTEA) Assay for Bcl-2 (BCL2L11) gene using HepaRG (AID 2283473)
How it was run: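 Read-out is BCL2L11 transcript level by qRT-PCR, normalized to three housekeeping genes and fitted bidirectionally against 0.5% DMSO vehicle. HepaRG cells received chemicals for 48 h in serum-free induction medium, 100 uM down in half-log dilutions.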

[2] = read-out: Apolipoprotein A-V (APOA5) gene, APOA5 (gene 116519); assay: LTEA_HepaRG_APOA5: Life Technologies and Expression Analysis (LTEA) Assay for Apolipoprotein A-V (APOA5) gene using HepaRG (AID 2283474)
How it was run: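 Readout is APOA5 transcript level by qRT-PCR on Fluidigm dynamic arrays, normalized to three housekeeping genes. HepaRG cultures received chemicals for 48 h at up to 100 uM (half-log steps, 0.5% DMSO), with gain or loss scored relative to DMSO.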

[3] = read-out: Bcl-2 (BID) gene, BID (gene 637); assay: LTEA_HepaRG_BID: Life Technologies and Expression Analysis (LTEA) Assay for Bcl-2 (BID) gene using HepaRG (AID 2283476)
How it was run: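 HepaRG, 48 h exposure, 8-pt half-log series, top 100 uM, 0.5% DMSO vehicle, duplicates. Readout: BID mRNA by TaqMan qRT-PCR; housekeeping-normalized; bidirectional curve fit vs DMSO baseline.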

Caspase-3 (Homo sapiens) = Caspase-3 (Homo sapiens) (UniProt P42574); assay: LTEA_HepaRG_CASP3: Life Technologies and Expression Analysis (LTEA) Assay for cysteine-aspartic acid protease (CASP3) using HepaRG (AID 2283477)
How it was run: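 Read-out is CASP3 mRNA level by TaqMan qRT-PCR in human HepaRG cells after 48 h chemical exposure. Eight half-log concentrations topping at 100 uM were tested in 0.5% DMSO; gain or loss was fitted relative to DMSO.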

[4] = read-out: Cytochrome P450 (CYP24A1), CYP24A1 (gene 1591); assay: LTEA_HepaRG_CYP24A1: Life Technologies and Expression Analysis (LTEA) Assay for Cytochrome P450 (CYP24A1) using HepaRG (AID 2283478)
How it was run: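 HepaRG, 48 h chemical exposure, 8-pt half-log CRC from 100 uM, 0.5% DMSO vehicle, duplicates. Endpoint: CYP24A1 mRNA by Fluidigm TaqMan qRT-PCR, normalized ACTB/GAPDH/POLR2A; gain/loss fit vs DMSO.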

[5] = read-out: Cytochrome P450 (CYP1A2), CYP1A2 (gene 1544); assay: LTEA_HepaRG_CYP1A2: Life Technologies and Expression Analysis (LTEA) Assay for Cytochrome P450 (CYP1A2) using HepaRG (AID 2283479)
How it was run: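 CYP1A2 transcript induction or loss, quantified by Fluidigm qRT-PCR against three housekeeping genes, was fitted bidirectionally against 0.5% DMSO controls. Human HepaRG cells received eight half-log concentrations from 100 uM over 48 h.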

[6] = read-out: cysteine-aspartic acid protease (CASP8), CASP8 (gene 841); assay: LTEA_HepaRG_CASP8: Life Technologies and Expression Analysis (LTEA) Assay for cysteine-aspartic acid protease (CASP8) using HepaRG (AID 2283480)
How it was run: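 qRT-PCR readout of CASP8 mRNA, normalized to three housekeeping genes, after 48 h chemical exposure of HepaRG cells; 8-point half-log series, top 100 uM, 0.5% DMSO vehicle. Bidirectional curve fitting against DMSO baseline.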

[7] = read-out: Cytochrome P450 (CYP2B6), CYP2B6 (gene 1555); assay: LTEA_HepaRG_CYP2B6: Life Technologies and Expression Analysis (LTEA) Assay for Cytochrome P450 (CYP2B6) using HepaRG (AID 2283481)
How it was run: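 HepaRG cells plated 48 h, switched to serum-free induction medium, then dosed 48 h (8 points, half-log from 100 uM, 0.5% DMSO). RNA isolated; CYP2B6 expression measured by qRT-PCR; gain or loss fitted relative to DMSO.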

CYP2C9 (gene 1559) = assay: LTEA_HepaRG_CYP2C9: Life Technologies and Expression Analysis (LTEA) Assay for CYP2C9 using HepaRG (AID 2283484)
How it was run: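 HepaRG, 48 h dosing, 8-pt half-log series, top 100 uM, 0.5% DMSO vehicle. Read-out: CYP2C9 transcript by TaqMan qRT-PCR, housekeeping-normalized (ACTB/GAPDH/POLR2A). Gain or loss fitted vs DMSO baseline.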

CYP2E1 (gene 1571) = assay: LTEA_HepaRG_CYP2E1: Life Technologies and Expression Analysis (LTEA) Assay for CYP2E1 using HepaRG (AID 2283485)
How it was run: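 CYP2E1 transcript was measured by TaqMan qRT-PCR in human HepaRG cultures after 48 h chemical exposure (top 100 uM, half-log steps, 0.5% DMSO vehicle). Housekeeping-gene normalization; gain or loss fitted relative to DMSO baseline.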

CYP4A11 (gene 1579) = assay: LTEA_HepaRG_CYP4A11: Life Technologies and Expression Analysis (LTEA) Assay for CYP4A11 using HepaRG (AID 2283486)
How it was run: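 HepaRG, 48 h chem exposure, 8 conc (100 uM top, half-log), 0.5% DMSO vehicle; qRT-PCR readout, housekeeping-gene normalized; bidirectional curve fit vs DMSO baseline.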

[8] = read-out: Cytochrome P450 3A4 (Homo sapiens) (UniProt P08684); assay: LTEA_HepaRG_CYP3A4: Life Technologies and Expression Analysis (LTEA) Assay for CYP3A4 using HepaRG (AID 2283487)
How it was run: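 CYP3A4 transcript measured by TaqMan qRT-PCR and normalized to three housekeeping genes after 48 h chemical exposure of human HepaRG cells. Top concentration 100 uM, half-log steps, 0.5% DMSO vehicle; gain or loss fitted against DMSO baseline.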

[9] = read-out: DNA damage-inducible transcript 3 (DDIT3), DDIT3 (gene 1649); assay: LTEA_HepaRG_DDIT3: Life Technologies and Expression Analysis (LTEA) Assay for DNA damage-inducible transcript 3 (DDIT3) using HepaRG (AID 2283488)
How it was run: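 qRT-PCR readout (Fluidigm TaqMan), housekeeping-normalized to ACTB, GAPDH, POLR2A. HepaRG cells, 48 h exposure, 8-point half-log series from 100 uM in 0.5% DMSO, duplicates. Gain or loss of signal fitted against DMSO baseline.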

[10] = read-out: Pro-epidermal growth factor (Homo sapiens) (UniProt P01133); assay: LTEA_HepaRG_EGF: Life Technologies and Expression Analysis (LTEA) Assay for Epidermal growth factor (EGF) using HepaRG (AID 2283489)
How it was run: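 HepaRG, 48 h dosing, 100 uM top, half-log x8, 0.5% DMSO. Readout: TaqMan qRT-PCR (Fluidigm array), housekeeping-normalized. Gain or loss of signal fit vs DMSO.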

[11] = read-out: Early growth response protein 1 (EGR1) transcription factor, EGR1 (gene 1958); assay: LTEA_HepaRG_EGR1: Life Technologies and Expression Analysis (LTEA) Assay for Early growth response protein 1 (EGR1) transcription factor using HepaRG (AID 2283490)
How it was run: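 HepaRG, 48 h exposure, 8-pt half-log series from 100 uM, 0.5% DMSO vehicle; EGR1 transcript by TaqMan qRT-PCR (Fluidigm array), housekeeping-normalized; bidirectional fit relative to DMSO baseline.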

[12] = read-out: Alpha-fetoprotein (AFP) gene, AFP (gene 174); assay: LTEA_HepaRG_AFP: Life Technologies and Expression Analysis (LTEA) Assay for Alpha-fetoprotein (AFP) gene using HepaRG (AID 2283472)
How it was run: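 qRT-PCR (Fluidigm TaqMan) readout of AFP transcript, normalized to three housekeeping genes, fitted bidirectionally against 0.5% DMSO baseline. HepaRG cells received chemicals for 48 h in serum-free induction medium, top concentration 100 uM, half-log steps.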

[13] = read-out: Cytochrome P450 2C19 (Homo sapiens) (UniProt P33261); assay: LTEA_HepaRG_CYP2C19: Life Technologies and Expression Analysis (LTEA) Assay for CYP2C19 using HepaRG (AID 2283482)
How it was run: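 Transcript levels of CYP2C19 were quantified by qRT-PCR after HepaRG cells were treated for 48 hours with test chemicals up to 100 uM (eight half-log concentrations, 0.5% DMSO vehicle). Gain or loss of signal was fitted relative to DMSO.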

CYP2C8 (gene 1558) = assay: LTEA_HepaRG_CYP2C8: Life Technologies and Expression Analysis (LTEA) Assay for CYP2C8 using HepaRG (AID 2283483)
How it was run: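 HepaRG (human liver line), 48 h chemical exposure, 8-pt half-log series from 100 uM, 0.5% DMSO vehicle. Readout: CYP2C8 transcript by qRT-PCR, housekeeping-normalized. Bidirectional fit vs DMSO baseline.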

[14] = read-out: Apoptosis regulator Bcl-2 (Homo sapiens) (UniProt P10415); assay: LTEA_HepaRG_BCL2: Life Technologies and Expression Analysis (LTEA) Assay for Bcl-2 gene using HepaRG (AID 2283475)
How it was run: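 qRT-PCR read-out (Fluidigm TaqMan) of BCL2 transcript, normalised to three housekeeping genes, after 48 h chemical exposure of HepaRG cells; 8-point half-log series, top 100 uM, 0.5% DMSO vehicle. Gain or loss of signal fitted relative to DMSO baseline.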

Measured: AC50

Cytochrome P450 3A4 (Homo sapiens), sequence (P08684 whole entry, looked up): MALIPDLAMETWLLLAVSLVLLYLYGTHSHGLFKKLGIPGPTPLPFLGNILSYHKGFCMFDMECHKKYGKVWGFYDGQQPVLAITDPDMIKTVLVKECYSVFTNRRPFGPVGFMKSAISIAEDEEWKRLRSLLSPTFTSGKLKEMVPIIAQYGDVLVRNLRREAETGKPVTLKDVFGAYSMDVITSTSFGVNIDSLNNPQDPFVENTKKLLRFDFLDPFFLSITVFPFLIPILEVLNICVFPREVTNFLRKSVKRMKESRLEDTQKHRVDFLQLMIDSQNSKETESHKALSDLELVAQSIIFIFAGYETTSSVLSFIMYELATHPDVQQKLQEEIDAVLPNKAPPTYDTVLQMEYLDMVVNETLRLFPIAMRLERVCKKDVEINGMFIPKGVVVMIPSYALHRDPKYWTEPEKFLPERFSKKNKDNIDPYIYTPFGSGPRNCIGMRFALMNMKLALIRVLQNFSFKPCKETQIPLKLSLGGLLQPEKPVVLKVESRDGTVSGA
Cytochrome P450 2C19 (Homo sapiens), sequence (P33261 whole entry, looked up): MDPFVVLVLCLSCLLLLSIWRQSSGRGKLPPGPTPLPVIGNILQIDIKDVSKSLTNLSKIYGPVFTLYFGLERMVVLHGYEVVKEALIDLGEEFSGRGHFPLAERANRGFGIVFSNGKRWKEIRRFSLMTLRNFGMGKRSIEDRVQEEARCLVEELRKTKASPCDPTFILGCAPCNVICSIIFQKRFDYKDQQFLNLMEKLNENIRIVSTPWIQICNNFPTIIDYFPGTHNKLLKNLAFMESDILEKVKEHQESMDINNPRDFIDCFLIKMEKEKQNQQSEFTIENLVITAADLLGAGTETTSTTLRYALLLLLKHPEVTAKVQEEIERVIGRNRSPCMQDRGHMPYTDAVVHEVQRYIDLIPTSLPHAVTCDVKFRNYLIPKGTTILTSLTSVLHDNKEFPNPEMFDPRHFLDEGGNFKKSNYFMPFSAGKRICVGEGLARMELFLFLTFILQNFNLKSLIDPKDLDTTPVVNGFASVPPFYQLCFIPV
Caspase-3 (Homo sapiens), sequence (P42574 whole entry, looked up): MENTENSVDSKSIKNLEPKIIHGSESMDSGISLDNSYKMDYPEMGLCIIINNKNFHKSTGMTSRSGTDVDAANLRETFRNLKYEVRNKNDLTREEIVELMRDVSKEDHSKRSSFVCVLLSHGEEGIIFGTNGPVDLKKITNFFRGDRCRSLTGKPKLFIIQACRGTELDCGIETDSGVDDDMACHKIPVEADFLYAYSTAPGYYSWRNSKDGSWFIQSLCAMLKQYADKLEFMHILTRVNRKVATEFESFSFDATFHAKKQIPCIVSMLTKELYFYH
Apoptosis regulator Bcl-2 (Homo sapiens), sequence (P10415 whole entry, looked up): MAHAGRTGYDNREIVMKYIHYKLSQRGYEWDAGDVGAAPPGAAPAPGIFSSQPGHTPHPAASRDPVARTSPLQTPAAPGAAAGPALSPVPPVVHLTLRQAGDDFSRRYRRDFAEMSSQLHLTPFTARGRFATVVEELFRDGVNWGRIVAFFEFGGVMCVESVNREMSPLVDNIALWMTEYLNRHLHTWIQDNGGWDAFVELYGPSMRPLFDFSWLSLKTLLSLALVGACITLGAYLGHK

Oc1cc(Cl)ccc1Oc1ccc(Cl)cc1Cl
inactive: [1] | BCL2L11 (gene 10018) | [2] | [3] | Caspase-3 (Homo sapiens) | [4] | [5] | [6] | [7] | CYP2C9 (gene 1559) | CYP2E1 (gene 1571) | CYP4A11 (gene 1579) | [8] | [9] | [10] | [11]
active: BCL2L11 (gene 10018) 51 µM | [2] 51 µM and 81.5 µM | [3] 10.1 µM | [7] 17 µM and 51 µM | CYP2C9 (gene 1559) 93.4 µM | CYP2E1 (gene 1571) 92.2 µM | CYP4A11 (gene 1579) 51 µM and 79.3 µM

CCOCN(C(=O)CCl)c1c(C)cccc1CC
active: [12] 93.3 µM | BCL2L11 (gene 10018) 67.5 µM | [2] 79.4 µM | [7] 0.077 µM | CYP2C9 (gene 1559) 80.2 µM | CYP2E1 (gene 1571) 81.3 µM | CYP4A11 (gene 1579) 83.5 µM
not listed: [5] | [13] | CYP2C8 (gene 1558) | [14]
inactive: all other assays above

CNC(=O)/C=C(\C)OP(=O)(OC)OC
not listed: [5] | [12] | [14]
inactive: all other assays above

C[C@H]1[C@H](c2ccc(Cl)cc2)SC(=O)N1C(=O)NC1CCCCC1
inactive: [1] | [3] | Caspase-3 (Homo sapiens) | [4] | [6] | [10] | [11]
active: BCL2L11 (gene 10018) 67.2 µM | [2] 36.8 µM | [14] 76 µM | [7] 81.7 µM | [13] 89 µM | CYP2C9 (gene 1559) 78.6 µM | CYP2E1 (gene 1571) 32.5 µM | CYP4A11 (gene 1579) 40.4 µM | [8] 90 µM | [9] 72.3 µM

O=C1c2ccccc2C(=O)N1SC(Cl)(Cl)Cl
not listed: [5] | CYP2C8 (gene 1558) | [14]
inactive: all other assays above

O=C(Nc1ccccc1)Nc1cnns1
active: CYP2C8 (gene 1558) 88.7 µM | CYP2C9 (gene 1559) 84 µM | CYP2E1 (gene 1571) 70.3 µM | CYP4A11 (gene 1579) 72.9 µM | [9] 79.2 µM
not listed: [5] | [11] | [12] | [13]
inactive: all other assays above

CC[C@H](C)[C@H]1O[C@]2(C=C[C@@H]1C)C[C@@H]1C[C@@H](C/C=C(\C)[C@@H](O[C@H]3C[C@H](OC)[C@@H](O[C@H]4C[C@H](OC)[C@@H](O)[C@H](C)O4)[C@H](C)O3)[C@@H](C)/C=C/C=C3\CO[C@@H]4[C@H](O)C(C)=C[C@@H](C(=O)O1)[C@]34O)O2 (tested in a mixture with another compound)
active: BCL2L11 (gene 10018) 10.7 µM | [2] 13.6 µM | [5] 10.9 µM | [7] 11 µM | CYP2C9 (gene 1559) 7.85 µM | CYP2E1 (gene 1571) 8.08 µM | CYP4A11 (gene 1579) 7.39 µM | [8] 10 µM | [9] 10.1 µM | [10] 48.4 µM
inactive: [1] | [3] | Caspase-3 (Homo sapiens) | [4] | [6] | [11]

CNC(=O)CSP(=S)(OC)OC
active: [5] 16.2 µM | [7] 23.1 µM
not listed: [12] | CYP2C8 (gene 1558) | [14]
inactive: all other assays above

Oc1ccc(Cl)cc1Cc1ccccc1
inactive: [1] | BCL2L11 (gene 10018) | [2] | [3] | Caspase-3 (Homo sapiens) | [4] | [5] | [6] | [7] | CYP2C9 (gene 1559) | CYP2E1 (gene 1571) | CYP4A11 (gene 1579) | [8] | [9] | [10] | [11]
active: [2] 79.8 µM | CYP2C9 (gene 1559) 79.2 µM | CYP2E1 (gene 1571) 50.5 µM | CYP4A11 (gene 1579) 81.7 µM and 81.2 µM | [11] 50.5 µM

Clc1ccccc1-c1nnc(-c2ccccc2Cl)nn1
active: [5] 17.3 µM | [7] 7.28 µM | CYP2E1 (gene 1571) 20.7 µM | [8] 9.38 µM
not listed: [12] | [13] | CYP2C8 (gene 1558) | [14]
inactive: all other assays above
